Shown are actives, neighbours in structure and some others; about 2.9% of the full set was active somewhere.
TRPML1 inh: human mucolipin-1 channel inhibition | Q9GZU1 | AID 624415 | TRPML1-inducible cells, Ca2+ dye fluorescence, FDSS; hits give low values; inhibition of EC80 agonist-evoked calcium signal | hit rate 0.02% among 390,000 | activity change, negative = inhibition, % (test concentration not listed); in the data active means activity change below about -50%; inconclusive means between about -30% and that limit;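 further: stimulus is agonist 54-4 at its EC80 concentration; on the % scale 0 is the no-effect control and ±100 the full control effect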
Target sequence (Q9GZU1 whole entry, looked up): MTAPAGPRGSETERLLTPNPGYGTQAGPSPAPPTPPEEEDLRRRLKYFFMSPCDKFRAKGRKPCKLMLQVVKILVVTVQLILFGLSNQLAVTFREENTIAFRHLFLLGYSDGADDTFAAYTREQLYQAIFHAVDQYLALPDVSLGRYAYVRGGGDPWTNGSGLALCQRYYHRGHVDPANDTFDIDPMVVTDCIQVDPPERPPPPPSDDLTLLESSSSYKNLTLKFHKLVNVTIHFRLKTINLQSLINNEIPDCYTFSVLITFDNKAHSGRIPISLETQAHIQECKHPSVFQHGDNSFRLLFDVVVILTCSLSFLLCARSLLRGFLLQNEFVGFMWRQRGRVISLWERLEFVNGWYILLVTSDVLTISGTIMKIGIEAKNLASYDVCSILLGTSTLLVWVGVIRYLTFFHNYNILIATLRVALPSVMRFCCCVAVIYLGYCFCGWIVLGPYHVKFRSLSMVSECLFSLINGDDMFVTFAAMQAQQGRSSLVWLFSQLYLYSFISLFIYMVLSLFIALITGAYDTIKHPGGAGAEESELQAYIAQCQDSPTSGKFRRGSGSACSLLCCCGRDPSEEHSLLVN
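Tet-induced TRPML1-DL cells loaded with Ca8 no-wash calcium dye were read kinetically on FDSS. Compound addition was followed by EC80 agonist 54-4 (4 uM final); inhibition was read over 110 s.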
D3 ag: agonists of human D3 dopamine receptor | D3R DiscoveRx beta-arrestin cells, luminescence, 90 min | max activation, % | hit rate 0.58% among 410,000 | AID 652048; in the data active means max activation above about 30%; further: 0% is about no effect
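Agonist-mode cell screen: cells plated at 1500/well and incubated overnight at 37 °C, then exposed to library compounds for 90 min at 37 °C. Detection reagent was added for 30–60 min at room temperature, and luminescence was read.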
TRPML1 agonist: activates the human TRPML1 channel | Q9GZU1 | TRPML1-expressing cells, Ca2+ dye fluorescence, FDSS | activation, % (test concentration not listed) | hit rate 0.12% among 410,000 | AID 624414; in the data active means activation above about 50%; inconclusive means mostly about 30% to 49%; further: 0% is about no effect
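Tetracycline-induced TRPML1-DL cells are seeded and incubated overnight before loading with a no-wash Ca2+ dye and quencher. Agonist activity is taken from the 110 s fluorescence read following compound pin-transfer on an FDSS, before EC80 54-4 challenge.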
D3 antag: D3 dopamine receptor (human) antagonism; P35462; D3R cells, DiscoveRx beta-arrestin luminescence, antagonist mode; hits give low values; max response, negative = inhibition, %; hit rate 2.5% among 360,000; AID 652054; in the data active means max response below about -50%; inconclusive means no clear call, values can overlap the other calls; further: on the % scale 0 is the no-effect control and ±100 the full control effect
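Cells expressing the human receptor were seeded at 1500 cells/well, incubated overnight at 37 degrees C in 5% CO2, then exposed to library compounds with dopamine controls for 90 minutes at 37 degrees C before luminescent detection.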
An asterisk follows results filed as active; ? = inconclusive; . = no result shown.

SMILES	TRPML1 inh	D3 ag	TRPML1 agonist	D3 antag
Cc1ccc(NCc2nc3ccccc3n2C)cc1	-8.2	-4.8	0.1	-26.7
CN1C(C(=O)c2ccccc2)=C(NC(=O)c2ccccc2Br)c2ccccc2S1(=O)=O	-5.8	-1.0	-0.2	.
CSc1ccccc1NS(=O)(=O)c1ccc2c(c1)OCCO2	-6.5	-0.5	-0.3	-85.2*
Cc1ccc2oc(-c3cc(NC(=O)c4ccc5c(c4)OCCO5)cc(C)c3O)nc2c1	8.1	1.7	0.5	.
O=S(=O)(Nc1cc(Sc2ncn[nH]2)c(O)c2ccccc12)c1ccccc1	-12.4	-5.1	-0.2	-100.0*
O=C(C[n+]1ccccc1Cl)c1ccc2c(c1)CCCC2	.	.	-0.5	.
CC1(C)Cc2nc3sc4c(=O)n(Cc5ccccc5)cnc4c3cc2CS1	-13.2	0.7	0.7	-65.5*
COc1cc(NS(=O)(=O)c2ccc(NC(=S)NC(=O)CC(C)C)cc2)nc(OC)n1	45.7	-8.2	0.2	-85.4*
CCCNC(=O)C1(C)CCN(CCOc2ccc(Cl)cc2)C1 (stereo not given)	.	-1.0	-1.1	-72.0*
OCC[C@H]1C[C@H](O)[C@@H](O)[C@]2(Cc3ccccc3O2)O1	22.1	1.7	-0.2	-67.8*
CCCCCCCCCCC[N+](C)(C)CC/C=C1/c2ccccc2Sc2ccc(Cl)cc21	-2.5	-3.3	0.6	-124.0*
Cn1c(=O)c2cc(NC(=O)CCc3cccc(Cl)c3)ccc2n1Cc1cccc(C(F)(F)F)c1	.	1.8	0.1	1.9
Cc1ccc(/C=C/C(=O)NC2CCCCCCC2)o1	-8.1	-18.4	2.6	-61.3*
COc1ccc(Nc2nc(N3CCCC3)nc(N3CCCC3)n2)c(OC)c1	0.5	146.3*	0.1	43.8
COCCCNCCOCCOc1ccc(C)cc1[N+](=O)[O-]	10.0	-3.8	-0.3	-54.1*
Cc1cccc(N2CCN(C(=O)C3CCCN(S(=O)(=O)c4ccc(Br)s4)C3)CC2)c1C (stereo not given)	71.7	10.7	0.0	.
Cc1ccccc1NC(=O)CCN1CCCC1	8.6	-7.2	0.8	-9.2
COc1ccccc1CN1CCN(S(=O)(=O)c2ccccc2)CC1	-11.9	-3.4	4.1	-67.5*
COc1ccccc1N=c1oc2cc(O)ccc2cc1C(=O)NCC1CCCO1 (stereo not given)	7.1	1.8	2.1	19.1
COc1ccc(-c2csc(Nc3cccc(C)n3)n2)cc1C	-8.1	41.5*	-0.2	9.0
CC(C)(C)OC(=O)C[C@@H]1C/C=C\C[C@@H](CC(=O)N(CCO)Cc2ccccc2)C(=O)N2CCC[C@@H]2COC1=O	-3.8	35.3*	-0.4	7.4
CCCCCCCCCCCCCCCC(=O)OC[C@@H](O)[C@H]1OC[C@H](O)[C@H]1O	.	-11.0	.	.
C=C1C(=O)[C@]23C[C@H]1CC[C@H]2[C@]1(C)[C@@H](OC(C)=O)CC[C@@](C)(C(=O)OC)[C@H]1C[C@@H]3OC(C)=O	.	-6.5	14.0	-107.3*
Cc1ccc(Cl)cc1NC(=S)N/N=C/c1cccc2ccccc12	19.9	-19.7	1.7	-53.0*
COc1cccc(OCCN2CCN(c3ncnc4c3cnn4-c3ccccc3)CC2)c1	21.1	47.7*	1.0	9.7
SMILES	TRPML1 inh	D3 ag	TRPML1 agonist	D3 antag
O=S(=O)(/C=C/C=C/S(=O)(=O)c1ccccc1)c1ccccc1	-2.9	-30.8	5.2	-100.5*
C=Nc1ccc(/C=C/c2ccnc3ccccc23)cc1	.	.	7.9	.
O=C(c1ccc(S(=O)(=O)N2CCOCC2)cc1)N1CCN(c2ccc(F)cc2)CC1	-4.2	-1.7	-0.7	33.3
Cc1cccc(NC(=O)c2ccc(CN3CCc4ccccc4C3)cc2)c1C	5.5	-13.1	0.7	-78.3*
CCCCOC(=O)c1ccc(NC(=O)CSc2nc3c(c(=O)[nH]2)CCC3)cc1	17.3	3.2	3.9	.
CS(=O)(=O)N1CCCc2cc(C(=O)Nc3cccc(C(F)(F)F)c3)ccc21	15.5	-10.5	-0.1	.
COCCNC(=O)c1ccc2c3n(nc2c1)-c1ccc(C)cc1CO3	-7.5	5.0	1.2	24.6
COc1cccc(N2CCN(Cc3ccco3)CC2)c1	-15.3	-0.3	-0.5	-6.2
COc1cccc2sc3cc(C#CC4(O)CCCCC4)ccc3c(=O)c12	15.9	63.4*	2.3	203.2
Cc1cc(N)c2cc(NC(=O)/C=C/c3ccccc3Cl)ccc2n1	-9.7	-15.5	-0.6	-83.3*
O=c1[nH]c(-c2ccccn2)nc2ccccc12	7.9	-8.9	-0.2	-74.1*
CC(C)C(=O)C1=Cc2cccc([N+](=O)[O-])c2OC1N1CCOCC1 (stereo not given)	6.1	-8.4	5.6	-53.6*
Cn1nc(-c2ccncc2)nc2c(=O)n(C)c(=O)nc1-2	.	.	-0.2	.
COc1ccc(N2CCN(C(c3ccccc3)c3nnnn3C(C)C)CC2)cc1 (stereo not given)	.	.	60.5*	.
COC(C[C@H](O)C[C@@H](O)COCc1ccccc1)OC	35.2	-3.1	-0.6	-106.9*
COC(=O)C1=C(C)N(Cc2ccccc2)C(=S)N[C@H]1c1ccccc1	-22.5	-15.1	64.6*	-22.3
COc1ccc(C[C@H]2CN3C(=NC[C@H]3Cc3ccccc3)N2CCNC(=O)c2ccc(C)c(Br)c2)cc1	6.7	-34.1	0.9	-2.7
O=c1cc(CN2CCN(Cc3ccc(F)cc3)C(CCO)C2)[nH]c2ccccc12 (stereo not given)	13.6	-24.0	1.0	-58.3*
CN(C)[C@@H](CO)c1nnc([C@H](Cc2ccc(O)cc2)NC(=O)C2CCNCC2)o1	-3.7	0.0	-0.7	7.0
Cc1ccc(O)c(C(=O)c2cc(C#N)c(=O)n(-c3c(C)n(C)n(-c4ccccc4)c3=O)c2)c1	6.3	-14.2	0.3	14.1
COc1ccc(-c2nn(C)c3sc(C(=O)Nc4cc(OC)c(OC)c(OC)c4)cc23)cc1OC	-3.8	3.6	0.7	.
CC(C)(C)c1ccc(C(=O)NCCC(=O)N2CCCC2)cc1	12.7	-6.3	2.1	6.5
Cc1oc(-c2cccs2)nc1CN1CCC(CO)(CCOc2ccccc2)CC1	5.4	-11.8	1.3	-89.0*
O=C(Nc1ccc(Cl)cc1Cl)[C@@H]1CC=C[C@@H]2CCN(Cc3ccccc3)C(=O)[C@@H]21	.	.	-0.6	.
COCCCOc1cc(C[C@@H](C[C@H](N)[C@@H](O)C[C@H](C(=O)NCC(C)(C)C(N)=O)C(C)C)C(C)C)ccc1OC	.	12.4	.	.
SMILES	TRPML1 inh	D3 ag	TRPML1 agonist	D3 antag
Cc1ccccc1-c1nnc(CN2CCN(C(=O)c3ccco3)CC2)o1	28.5	19.5	0.2	0.8
COc1ccccc1NC(=O)N1CC(=O)Nc2sc3c(c2C1c1ccccc1)CCCC3 (stereo not given)	5.9	3.2	1.0	.
Cc1ccc(C2CC(=O)N(Cc3ccccc3)c3c2c(C)nn3-c2nc(C)cc(C)n2)cc1 (stereo not given)	-15.6	-12.0	-0.1	.
Cc1nc2ccc(NC(=O)c3cc([N+](=O)[O-])cc([N+](=O)[O-])c3Cl)cc2s1	6.2	11.0	-0.4	-67.8*
CC(=O)Oc1ccc2c(c1)CC[C@@H]1[C@@H]2CC[C@]2(C)[C@@H](O)CC[C@@H]12	.	4.3	.	.
COC(=O)c1[nH]c2cc(OC)ccc2c1NC(=O)CCN1CCSCC1	6.0	-2.3	0.3	-70.0*
